Reference: PubChem BioAssay AID2778 (National Center for Advancing Translational Sciences (NCATS), 2010)
Inconclusive results are not listed. Entries that show only a call come without a potency. The source made the active and inactive calls. Calls come from the whole dose curve; as a rule, active = well fitted inhibition curve with a large enough effect; inconclusive = small, poorly fitted or top-dose-only effect, or effect the other way; inactive = flat fitted curve, though single readings scatter. Positions of bridges follow the written chain, without caps; N, C: chain ends. Non-standard residues stand in square brackets, D forms with d. Residues, ends and D or L forms follow the SMILES beside them. ξ: configuration not given here. *: point of attachment. ξDab(CH2SO3H) = NC(CCNCS(=O)(=O)O)C(=O)O; Heptanoyl(6-Me) = CC(C)CCCCC(=O)*; Dab = NCC[CH](N)C(=O)O

molecular target: Menin (Homo sapiens) (UniProt O00255); assay: Confirmation of Inhibitors Targeting the Menin-MLL Interaction in MLL Related Leukemias: Confirmation in an HTRF (commercial TR-FRET) Assay using His-tagged menin and biotin-labeled MLL peptide; details: His-menin / biotin-MLL peptide binding; series mostly up to 126 µM
Sequence (O00255 whole entry, looked up): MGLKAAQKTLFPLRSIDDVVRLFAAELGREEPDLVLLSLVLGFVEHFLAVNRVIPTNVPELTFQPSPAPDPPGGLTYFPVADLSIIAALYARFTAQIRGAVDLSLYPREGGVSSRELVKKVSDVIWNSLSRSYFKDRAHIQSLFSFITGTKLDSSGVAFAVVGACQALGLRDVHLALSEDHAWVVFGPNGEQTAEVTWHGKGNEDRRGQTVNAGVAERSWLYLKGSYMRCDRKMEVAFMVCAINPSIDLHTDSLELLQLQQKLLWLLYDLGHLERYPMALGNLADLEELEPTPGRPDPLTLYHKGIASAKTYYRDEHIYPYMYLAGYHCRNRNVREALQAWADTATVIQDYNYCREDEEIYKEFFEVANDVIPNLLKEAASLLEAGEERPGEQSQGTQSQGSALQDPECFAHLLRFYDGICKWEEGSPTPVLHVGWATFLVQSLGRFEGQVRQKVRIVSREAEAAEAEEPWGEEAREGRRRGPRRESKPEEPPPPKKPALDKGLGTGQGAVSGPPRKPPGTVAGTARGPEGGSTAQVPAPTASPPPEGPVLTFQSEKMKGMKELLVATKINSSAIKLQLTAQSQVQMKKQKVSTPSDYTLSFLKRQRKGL
Description: qHTS Assay for Inhibitors Targeting the Menin-MLL Interaction in MLL Related Leukemias
NIH Chemical Genomics Center [NCGC]
NIH Molecular Libraries Probe Centers Network [MLPCN]
Assay Submitter (PI): Jolanta Grembecka, Tomasz Cierpicki, University of Virginia
Translocations of the MLL (Mixed Lineage Leukemia) gene are frequently found in human leukemias affecting both children and adults. Fusion of MLL to one of more than 60 genes results in generation of oncogenic proteins upregulating Hox genes, which are vital to blood cell development. Patients harboring fusion of the MLL gene suffer from aggressive leukemias and respond poorly to available therapies. All of the oncogenic fusion proteins have a preserved N-terminal fragment of MLL that has been identified to interact with menin. It has been recently discovered that association with menin is critical to the leukemogenic activity of the MLL fusion oncoproteins. Selective targeting of the menin-MLL interaction could provide an attractive therapeutic approach to develop novel drugs for MLL-related leukemias. Small molecules blocking the menin-MLL interaction should reverse the oncogenic potential of MLL fusion proteins.
We have developed and optimized a fluorescence polarization-based assay for the identification of Menin-MLL inhibitors. The assay was run employing two different MLL-derived peptides. The present assay uses a 12 amino acid peptide labeled with fluorescein at its N-terminus. This peptide consists of the menin high affinity binding motif from MLL and is potently bound by menin. Another peptide with a mutated sequence, labeled with Texas Red, was used in parallel as a less stringent screen for inhibitors.
The present assay uses an alternate technology to confirm hits from the primary screen - homogeneous time resolved fluorescence (HTRF).
The Menin protein, the MLL-wild type (w.t.) derived peptide (N-terminal 12 amino acids), the MLL-derived peptide labeled with Texas Red and the MLL-w.t. peptide labeled with Fluorescein were kindly supplied by laboratory of Dr. Jolanta Grembecka, University of Virginia. All protein and peptide solutions were stored in single use aliquots at -80C. The Eu3+ Cyrptate-conjugated mouse monoclonal antibody anti-6 Histidine (Eu3+-AB) and the Streptavidin-XL665 conjugate (XL665) were purchased from Cisbio International (Bedford, MA). All antibody and XL665 conjugate solution stocks were stored in single use aliquots at -20C. The Buffer components for all assays were purchased from Sigma-Aldrich (St. Louis, MO) and Invitrogen (Carlsbad, CA).
1. HTRF reaction buffer: 50 mM Tris-HCl pH 7.5, 50 mM NaCl, 1mM DTT.
Before use, 0.05% BSA is added.
2. His6-Menin protein, MLL-w.t. labeled with biotin.
Stored in singe use aliquots at -80C.
3. MLL-w.t. unlabeled peptide as positive control: 10 uM final in HTRF buffer.
1. Prepare His6-Menin at 200 nM, MLL-w.t.-biotin at 80 nM in HTRF buffer.
2. Prepare His6-Menin at 200 nM, MLL-w.t.-biotin at 80 nM and 10 uM MLL-w.t. unlabeled mixture in HTRF buffer.
3. Dispense 10 ul per well of reagent in step 1 in columns 2, 4-24 in a black 384 well plate, dispense 10 ul per well of reagents from steps 2 in column 1. Incubate plate at ambient for 15 minutes.
4. Transfer 1 uL per well of compound to plate and incubate at ambient for 1 hr.
5. Dispense 10uL of the donor (6His-Cryptate, 3.5 nM final conc.) and acceptor (SA_XL, 10nM final conc.) complex in the HTRF buffer with 0.01% BSA. Incubate for 1h.
Potency is the fitted concentration of half-maximal effect.

Structure (SMILES) | Potency
O=C(CCC1CCCCC1)NCCN1C2=NC[C@H](Cc3ccc(O)cc3)N2C[C@H]1Cc1ccc(O)cc1 | inactive
COc1cnc(-c2ccccn2)nc1N(C)c1ccccc1 | inactive
Cc1cccc(Nc2nnc(SCC(=O)NC(=O)Nc3ccc4c(c3)OCCO4)s2)c1 | inactive
O=C(COC(=O)c1ccc(NS(=O)(=O)c2cccs2)cc1)Nc1nc2c(F)c(F)c(F)cc2s1 | 39.8 µM (active)
COCC(=O)Nc1cccc2ccccc12 | inactive
Cc1cc(C)c2c(=O)cc(C(=O)NCc3ccccc3)oc2c1 | inactive
O=c1c2ccccc2nc(N/N=C/c2c(O)ccc3ccccc23)n1O | inactive
COc1ccc(-c2csc(NC(=S)NC(=O)/C=C/c3ccc(C(C)C)cc3)n2)cc1OC | inactive
Cc1cnc(NC(=O)C2C(=O)c3ccccc3S(=O)(=O)N2C)s1 (stereo not given) | inactive
C[N+]1(CCNC(=O)/C=N/O)CCCCC1 | inactive
COc1ccc(OC)c(C2C3=C(N=c4s/c(=C\c5cccc(O)c5)c(=O)n42)c2ccccc2CC3)c1 (stereo not given) | inactive
N#CC1=C(N)OC2=C(C(=O)CC(c3ccco3)C2)C1c1ccc(OCc2c(F)cccc2Cl)cc1 (stereo not given) | inactive
O=C(CSc1nnc(-c2c[nH]c3ccccc23)o1)c1ccc(-c2ccccc2)cc1 | inactive
NC(=O)c1ccc(NC(=O)c2cncn2-c2ccccc2)cc1 | inactive
Cc1ccc2nc(-c3ccc(NC(=O)COC(=O)c4ccc(Br)o4)cc3)sc2c1 | inactive
CCCN(CCC)CCCNC(=O)c1cc2c(=O)[nH]c3ccccc3c2s1 | inactive
CCOC(=O)CCC(=O)NCc1ccc2c(c1)cc(C)n2C | inactive
O=[N+]([O-])c1ccc(S(=O)(=O)c2ccccc2)nc1 | inactive
CC(CC(=O)Nc1nc2ccccc2[nH]1)n1ccnc1 (stereo not given) | inactive
COc1cc(OC)cc(C(=O)N/N=C/c2ccc(OC)c(COc3ccc4ccccc4c3)c2)c1 | inactive

Structure (SMILES) | Potency
C=C(C)[C@@H]1CC=C(CN2CCN(Cc3ccccc3)CC2)CC1 | inactive
COC(=O)C1[C@H]2SC(C)(C)C(C(=O)OC)N2C(=O)N1Cc1nc2ccccc2s1 (stereo not given in full) | inactive
COc1ccc(N(CC(=O)NC2CC3CCC2C3)S(=O)(=O)c2ccc(C)cc2)cc1OC (stereo not given) | inactive
COc1ccc2[nH]c(=O)c(CN(Cc3cccs3)C(=S)Nc3cccc(C)c3)cc2c1 | inactive
CCCC(=O)Nc1cccc(NC(=O)c2ccc([N+](=O)[O-])cc2Cl)c1 | inactive
COc1cccc(NC(=O)N2CCCc3ccccc32)c1 | inactive
CCC(C)C1NC(=O)C(CCNCS(=O)(=O)O)NC(=O)C(NC(=O)C(CCNCS(=O)(=O)O)NC(=O)C(NC(=O)C(CCNCS(=O)(=O)O)NC(=O)CCCCC(C)C)C(C)O)CCNC(=O)C(C(C)O)NC(=O)C(CCNCS(=O)(=O)O)NC(=O)C(CCNCS(=O)(=O)O)NC(=O)C(C(C)CC)NC1=O (stereo not given) ({Heptanoyl(6-Me)}-[ξDab(CH2SO3H)]T[ξDab(CH2SO3H)][Dab][ξDab(CH2SO3H)]II[ξDab(CH2SO3H)][ξDab(CH2SO3H)]T; lactam 4-C; configuration not given here) | inactive
O=C(c1cc(F)c(F)cc1Cl)N1CCN(c2ncccn2)CC1 | inactive
Cc1ccc(S(=O)(=O)c2cc(OC(=O)c3ccco3)ccc2OC(=O)c2ccco2)cc1 | inactive
O=C(O)c1ccccc1NS(=O)(=O)c1cccc(-n2sc3ccccc3c2=O)c1 | inactive
CC(=O)c1cccc(NS(=O)(=O)c2ccc(N/C=C\C(=O)c3ccc(F)cc3)cc2)c1 | inactive
CCn1cnc2c1c(=O)n(CC(=O)O)c(=O)n2Cc1ccccc1 | inactive
COc1ccc(OC)c(C(c2c(C)[nH][nH]c2=O)c2c(C)[nH][nH]c2=O)c1 | inactive
CCc1ccc(NC(=O)CSc2nc(O)cc(=O)n2C2CCCC2)cc1 | inactive
COc1ccc(Cn2nnnc2C(c2ccccc2)N2CCN(C3CCCC3)CC2)cc1 (stereo not given) | inactive
CCCn1c(C2CCCN2c2nc(C)cs2)nc2cc(Cl)c(Cl)cc21 (stereo not given) | inactive
O=C(NC(=S)N1CCCc2ccccc21)c1ccc([N+](=O)[O-])cc1 | inactive
C=C1CCC[C@]2(C)C[C@H]3OC(=O)C(CNCCN(CC)CC)[C@H]3CC12 (stereo not given in full) | inactive
Cc1cc2c(N)cccc2nn1 | inactive
C[C@H](NC(=O)c1cc2c(cn1)[nH]c1ccccc12)C(=O)O | 79.4 µM (active)
